# Screening results: PubChem, several laboratories
# NALP1 yeast inh: NALP1 inflammasome inhibitors in reconstituted yeast, colorimetric, S. cerevisiae, triplicate retest | inhibition, % at 10 µM | AID 2071, 2009 | 280,000 compounds, 0.61% hits | S. cerevisiae NALP1/ASC/caspase-1 growth, X-gal OD620, 72 h; in the data active = inhibition mostly above about 24%, no sharp cut-off; inactive = mostly below about 32%
# TIM10 inh: growth inhibitors of isogenic TIM10 control yeast, primary screen, counter-screen for tim10-1 yeast inhibitor project, luminescence, uHTS. S. cerevisiae TIM10 strain growth, BacTiter-Glo luminescence, 24 h. inhibition, % at 10 µM. 330,000 compounds, 1.4% hits. AID 463195, 2010;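 active = inhibition of 40% or more at the single tested concentration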;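 also: wild-type TIM10 isogenic control strain grown at permissive 25 °C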
# tim10-1 inh: growth inhibitors of tim10-1 mutant yeast, primary screen, luminescence, uHTS. 330,000 compounds, 2.2% hits. S. cerevisiae tim10-1 ts strain growth, BacTiter-Glo, 24 h. inhibition, % at 20 µM. AID 463190, 2010;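 active = inhibition of at least 40%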;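 also: mutant grown at 25 °C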
# V-ATPase pH: regulators of yeast V-ATPase proton pumping, primary screen, pHLuorin cytosolic pH fluorescence; S. cerevisiae; response, % at 10 µM; AID 504577, 2011; 350,000 compounds, 0.37% hits; in the data active = response mostly above about 7.3%, no sharp cut-off; inactive = mostly below about 5.4%; also: actives read high
# NALP3 yeast inh: NALP3 inflammasome inhibitors in reconstituted yeast, primary screen, luminescence, uHTS; Yeast reconstituted NLRP3/ASC/caspase-1, beta-gal luminescence, 24 h; inhibition, % at 10 µM; 330,000 compounds, 0.39% hits;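 active = inhibition of 50% or more; inactive = inhibition below 50%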
# tim23-1 inh: growth inhibitors of tim23-1 mutant yeast, primary screen, luminescence, uHTS | S. cerevisiae tim23-1 growth, BacTiter-Glo luminescence, 24 h | AID 463212, 2010 | 330,000 compounds, 1.3% hits | inhibition, % at 20 µM;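 active = growth inhibition of the mutant yeast at or above 50%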;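 also: temperature-sensitive mutant grown at 25 °C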
# NALP3 yeast conf: NALP3 inhibitors retested in yeast, confirmation, luminescence, single concentration | yeast expressing human NALP3 | shares compounds with NALP3 yeast inh | inhibition, % at 10 µM | 1,300 compounds, 81% hits | AID 435006, 2010; in the data active = inhibition above about 48%
# Casp1-ASC yeast: CASP1-PYCARD signaling inhibition in yeast, confirmatory test, counterassay for NLRP3 inhibitor program, one-dose; shares compounds with NALP3 yeast inh; yeast expressing Caspase-1-ASC, luminescence counter screen; inhibition, % at 10 µM; 1,000 compounds, 66% hits; AID 488784, 2010
# NALP3 yeast rt: NALP3 inhibitors in yeast, repeat test, confirmation, luminescence, single concentration, retest; yeast expressing human NALP3, luminescence read-out; inhibition, % at 10 µM; 1,000 compounds, 53% hits; shares compounds with NALP3 yeast inh
# tim10-1 conf: growth inhibitors of tim10-1 mutant yeast, confirmation, single concentration, luminescence, S. cerevisiae; S. cerevisiae tim10-1 ts strain growth, BacTiter-Glo, 24 h; inhibition, % at 20 µM; shares compounds with tim10-1 inh; 7,400 compounds, 56% hits;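 active = inhibition of yeast growth at or above a set limit in either of two repeat tests at 20 µM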;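 also: tim10-1 mutant grown at permissive 25 °C to find synthetic lethal compounds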
# tim10 confirm: growth inhibitors of wild-type TIM10 yeast, confirmation, counter-screen for tim10-1 synthetic lethality project, single concentration, luminescence, S. cerevisiae | shares compounds with TIM10 inh | S. cerevisiae tim10 strain growth, BacTiter-Glo luminescence, 24 h | inhibition, % at 10 µM | 4,600 compounds, 63% hits | AID 463215, 2010;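 active = inhibition of yeast growth at or above a set limit in either of two replicates at 10 µM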; also: this counterscreen used the strain with wild-type TIM10
# tim23-1 conf: tim23-1 mutant yeast growth inhibitors, confirmation, luminescence, single concentration; S. cerevisiae tim23-1 growth, BacTiter-Glo luminescence, 24 h; 4,400 compounds, 83% hits; inhibition, % at 20 µM; shares compounds with tim23-1 inh; AID 463218, 2010;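 active = inhibition above about 39% in either of two replicate wells at 20 µM, limit read from the data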;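 also: temperature-sensitive tim23-1 mutant grown at 25 °C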
# Hits are given with their value; - = inactive; . = no result given. Shown are actives, neighbours in structure and some others; about 4.2% of the full set was active somewhere. Rule as the data show it, unless noted: active = inhibition above about 50%; inactive = the rest.
SMILES,NALP1 yeast inh,TIM10 inh,tim10-1 inh,V-ATPase pH,NALP3 yeast inh,tim23-1 inh,NALP3 yeast conf,Casp1-ASC yeast,NALP3 yeast rt,tim10-1 conf,tim10 confirm,tim23-1 conf
CCC(C)Sc1nnc(NC(=O)C2CCN(C(=O)c3ccco3)CC2)s1 (stereo unspecified),-,-,-,-,-,-,.,.,.,.,.,.
Cn1c2c(c(=O)n(C)c1=O)C(C(F)(F)F)(C(F)(F)F)N=C(c1ccc(Cl)cc1)N2,-,-,61,-,54,59,92,77,88,59,.,51
COc1ccccc1NC(=O)C1CCCN1C(=O)Nc1ccc(F)cc1 (stereo unspecified),-,-,-,-,-,-,.,.,.,.,.,.
CC(C)(C)n1nc(-c2ccc(F)cc2)c2c(N)ncnc21,91.7,69.1,-,-,92.9,73.1,93.3,96.1,92.0,.,51.1,61.1
CCCCCCN(C(=O)CCCCCN1C(=O)NC(c2ccc(-c3ccccc3)cc2)C(C(=O)OCc2ccccc2)=C1C)C(C)C(=O)NCCCC (stereo unspecified),-,-,-,.,-,-,.,.,.,.,.,.
Cc1ccc(/C=N/NC(=O)c2ccncc2)o1,-,-,-,-,-,-,.,.,.,.,.,.
Cc1cccc(N2CCN(c3nnc(C(F)(F)F)s3)CC2)c1,.,-,-,-,-,-,.,.,.,.,.,.
Cc1ccc2[nH]c3ccccc3c(=O)c2c1,-,-,-,-,53.0,58.5,61.5,61.0,56.1,.,.,50.5
COc1cccc(NC(=O)c2ccccc2)c1,.,-,-,-,53.0,56.9,72.0,-,54.1,.,.,63.7
O=C(NC(=S)NNC(=O)c1ccccc1O)c1cccs1,-,51,-,-,59,53,78,70,56,.,47,66
CCOC(=O)CCCNC(=O)COC(=O)c1cccc(F)c1,-,-,-,-,-,-,.,.,.,.,.,.
O=C(C[n+]1ccccc1)N/N=C/c1cc(Br)cc(Br)c1O,-,56,-,-,78,68,53,87,77,.,68,69
COc1ccc(C(=O)/C=C2\NCC3c4ccccc4CCN3C2=O)cc1 (stereo unspecified),-,-,-,-,-,-,.,.,.,.,.,.
CCCCCCCCCCCCCCCC[N+](C)(C)CC,.,-,79,-,65,-,64,62,68,-,.,.
Cc1ccc(-c2noc(CN3CCCCC3)n2)cc1,-,-,-,-,-,-,.,.,.,.,.,.
CCCCCCCCn1c(=O)c(C(=O)OC)c(N)c2ccccc21,-,-,-,-,59.9,64.2,-,.,.,.,.,44.0
Cc1ccc(Nc2c(-c3ccccn3)nc3cc(C)ccn23)cc1,-,-,-,-,53,57,63,50,-,.,.,50
CN1CCN(c2cc(-c3ccccc3)nc3cc(-c4ccc(F)cc4)nn23)CC1,-,-,-,-,52,55,63,68,66,.,.,43
CC(/C=N/NC(=O)c1cccs1)=C\c1ccccc1,-,-,-,-,53.8,53.5,69.1,62.7,52.5,.,.,48.0
COCC(C)NC(=O)NC1(C(F)(F)F)Oc2ccc(Cl)cc2O1 (stereo unspecified),-,-,-,-,-,-,.,.,.,.,.,.
